In all, about 2,500 compounds went through this assay and about 480 (19%) were called active.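 How the source made its calls: active means mean inhibition above about 25% (limit read from the data); inactive means the rest.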 Only a sample is shown.

What is called inhibition is the relative decrease from the control value, in per cent.

This assay in a line: Wnt3a reporter signal inhibition, confirmation, counter-screen for Gli-SUFU antagonist project, Wnt-LIGHT cells, luminescence, single concentration (AID 651995). Particulars: Wnt3a-driven luciferase reporter, at 6.25 µM, active compounds read high. For orientation: Counterscreens check selectivity or assay interference.
In the case of `CCOC(=O)c1ccc(NC(=O)Cn2cnc3cc(C)c(C)cc32)cc1`, the inhibition was -27.9% (inactive).

Regarding `Cc1ccc(Nc2nc(N3CCOCC3)nc(N3CCOCC3)n2)cc1Cl`, the inhibition was -104% (inactive). The value for `CCN(CC(=O)Nc1cc(Cl)ccc1C)C(=O)CSCc1ccc(C)cc1` was -8.43% (inactive); that for `CCOC(=O)c1cnc(-n2nc(C)cc2C)nc1NNc1cc(C)nc(-c2ccccc2)n1` was 40.7% (active). The value for `COCCn1c(CN2CCC(Cc3ccccc3)CC2)nc2c1c(=O)n(C)c(=O)n2C` was 16.5% (inactive). Take `O=C1C=C(c2ccnc3cc(Cl)ccc23)C[C@@H](c2ccc3c(c2)OCO3)C1`: the inhibition is 27.6% (active).

Regarding `COc1ccc(Cc2nnc(N/N=C/c3ccccc3O)[nH]c2=O)cc1OC`, the inhibition is 59.9% (active). Turning to `CC(C)c1ccc(OCC(O)CN2CCN(c3ccccn3)CC2)cc1` (configuration not stated), the inhibition is -70.7% (inactive). For the compound `COc1ccc(C(=O)NC2CCCc3c2cnn3-c2cccc(C)c2C)c(OC)n1` (configuration not stated), the inhibition was 24.6% (inactive).

As to `CCN1/C(=C/C(=S)Nc2ccccc2)Sc2ccccc21`, the inhibition was -77.3% (inactive). Under `Cc1onc(-c2ccccc2)c1C(=O)Nc1ccccc1C#N` stands -19.9% (inactive); under `COC(=O)c1ccc(CSc2nnc(N)s2)o1`, -4.51% (inactive); under `CCOc1ccc(-n2c(O)c(/C=N/c3ccnn3Cc3ccncc3)c3ccccc3c2=O)cc1`, -8.8% (inactive). Regarding `CCCOc1ccccc1C1CC(=O)Nc2cc3c(cc21)OCO3` (configuration not stated), the inhibition was -18.6% (inactive). Turning to `CC(=O)N1CCCc2cc(S(=O)(=O)N3CCCC(C(=O)N4CCN(c5cccc(Cl)c5)CC4)C3)ccc21` (configuration not stated), the inhibition is 29.8% (active). Under `COc1ccc(C(=O)NCc2nnc(SCCOc3ccccc3)n2C)cc1` stands -33.1% (inactive); under `O=C(Nc1cc2c3c(c1)C1CCCC1CN3CC1CCCC21)c1ccc([N+](=O)[O-])cc1` (configuration not stated), -20.4% (inactive). Under `CCNC(=S)N(CCN(CC)CC)Cc1cc2cc3c(cc2[nH]c1=O)OCO3` stands -0.1% (inactive); under `O=C(O)CCCn1cc(NC(=O)COc2cccc(Cl)c2)cn1`, 6.24% (inactive). On to `O=C(CN1CCN(S(=O)(=O)c2cc(Cl)ccc2Cl)CC1)c1ccc(O)c(O)c1`, for which the inhibition was 73.7% (active). Under `O=C1/C(=C/c2ccc(F)cc2)SC(=S)N1NS(=O)(=O)c1ccccc1` stands 12.4% (inactive); under `COc1cc(C(=O)OC(C)C(=O)NCC2CCCCC2)cc(NC(=O)c2ccco2)c1OC` (configuration not stated), -76.6% (inactive); under `CC[n+]1c(C)n(-c2ccccc2)c2ccc(NC(C)=O)cc21`, 43.4% (active). For `COc1ccccc1CNC(=O)C1CCN(c2nc3ccccc3o2)CC1`, the inhibition was -23.3% (inactive).

With `CN(C)c1cc[n+](Cc2ccccc2)cc1`, the inhibition is 12.4% (inactive). Under `CC(=O)Nc1cccc(OCC(=O)/C=C2\N(C)c3ccccc3C2(C)C)c1` stands -13.7% (inactive); under `O=C1/C(=C\c2cccnc2)CN(Cc2ccccc2)C/C1=C\c1cccnc1`, -9.32% (inactive). The value for `Cc1cc(NC(=O)c2cccc(N3C(=O)CCC3=O)c2)no1` was 66% (active); that for `CCN(CCO)C(=S)Nc1cc(C(=O)OC)ccc1C(=O)OC` was -4.1% (inactive). For the compound `COc1ccc(/C=N/N=C2/C(=O)Nc3ccccc32)cc1O`, the inhibition is -23.9% (inactive).

Take `COc1ccc(OC)c(Cc2cnc3nc(N)nc(N)c3c2C)c1`: the inhibition is 14.4% (inactive). The value for `O=C(Nc1nc2ccc([N+](=O)[O-])cc2s1)c1ccc(S(=O)(=O)N2CCCc3ccccc32)cc1` was 65.8% (active); that for `N#CC(C#N)=CN=c1ccn(Cc2ccc(Cl)cc2Cl)cc1` was -5.79% (inactive); that for `CC(C)Oc1ccc(/C=N/NC(=O)c2nnn(-c3nonc3N)c2CN(C)C2CCCCC2)cc1` was -59.5% (inactive).

Regarding `CCCC1=Nc2cc(C(=O)NCc3ccco3)ccc2Sc2ccccc21`, the inhibition is -23.7% (inactive).

Regarding `CCCc1nc(N)nc2c1C(=O)CC(C)(C)C2`, the inhibition was 9.89% (inactive). For `Cc1cc(C)c(SCCc2ccncc2)c(C)c1`, the inhibition was 32% (active). Under `CCOc1cccc(/C=N/NC(=S)NCCN2CCOCC2)c1O` stands -21.9% (inactive); under `C/C(=N\NC(=O)Cc1ccc(Cl)cc1)c1ccccn1`, 48.9% (active); under `CCC1CCCCN1CCCNC(=O)Cn1nc(-c2ccccc2)ccc1=O` (configuration not stated), 12.7% (inactive). The value for `COc1ccc(NS(=O)(=O)c2ccc(N3CCN(CCO)CC3)c([N+](=O)[O-])c2)cc1` was 26.4% (active). The value for `COc1ccccc1N1CCN(Cc2cc(OC)c3c(c2)OCO3)CC1` was -25% (inactive). For the compound `CN(NC(=O)c1ccccc1F)c1nc(C(F)(F)F)nc2ccccc12`, the inhibition is -20% (inactive). The value for `Nc1ccc(C(=O)N2CCN(S(=O)(=O)c3ccc(Cl)cc3)CC2)cc1[N+](=O)[O-]` was -13.1% (inactive); that for `CCc1c(C)[nH]c(=S)c(C#N)c1C` was -19.5% (inactive). Under `O=C(c1cc(Cl)cc(Cl)c1)N1CCC(=O)N(C(COCc2ccccc2)Cc2ccccc2)CC1` (configuration not stated) stands -8.85% (inactive). Regarding `Cc1ccc(S(=O)(=O)N2C[C@@H]3CCCC[C@@H]3[C@@H](C)[C@H]2c2cn(Cc3ccccc3)c3ccc(F)cc23)cc1`, the inhibition was 30.5% (active).

In the case of `C=CCNC(=S)/N=c1/ccccn1Cc1ccccc1`, the inhibition is -4.94% (inactive).

As for `Cc1ccc(-c2nc(CSCC(=O)NC3CCN(Cc4ccccc4)CC3)c(C)o2)cc1`, the inhibition is -19.9% (inactive). In the case of `COc1ccccc1C1C2=C(COC2=O)Nc2cc3c(cc21)OCO3` (configuration not stated), the inhibition was -30.9% (inactive). `Cc1ccc(O)c(NC(=O)COc2cc(C)ccc2C)c1`: the inhibition was -3.69% (inactive). Consider `CCc1ccc(C2C(C#N)=C(N)N(N3CCOCC3)C3=C2C(=O)CC(C)(C)C3)s1` (configuration not stated), for which the inhibition was -28.8% (inactive).

Values taken from PubChem BioAssay AID651995 (Sanford-Burnham Center for Chemical Genomics, 2013).
